# Experimental data reported in PubChem BioAssay (NCI).
# About 79,000 compounds went through this panel and 15% of them were active in at least one assay; those are over-represented in the sample as a whole. Active and inactive are the calls of the source. No stated cut-off is given here; in the data, active means growth inhibition above about 70%; inactive means the rest.
# Assay: NCI Yeast Anticancer Drug Screen. Data for the rad14 strain (AID 159);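 further: 0% = growth of vehicle-treated control cultures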
# Conditions: S. cerevisiae rad14 strain growth inhibition; at 11.0 µM; active compounds read high
# Summary of the method: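 A mutant yeast strain defective in DNA damage repair is treated with compound; inhibition of its growth is scored against untreated, vehicle-exposed cultures.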
row,SMILES,growth inhibition
1,CCC/C(Cl)=N\OC(=O)Nc1cccc(C(F)(F)F)c1,16% (inactive)
2,[O-][n+]1c2ccc(O)cc2nc2ccc(Cl)cc21,30% (inactive)
3,Clc1ccccc1C1OC1c1ccccc1Cl (centres undefined),-50% (inactive)
4,c1ccc2c(c1)c1ncccc1c1nccnc21,23% (inactive)
5,CC(=O)Nc1ccc2c(c1)C(=Nc1ccc(C(=O)O)cc1)c1ccccc1-2,5% (inactive)
6,COc1ccc(OC)c2cc3ccccc3cc12,-3% (inactive)
7,COc1cc(C2c3cc4c(cc3OC(NNc3ccccc3)C2C)OCO4)cc(OC)c1OC (centres undefined),29% (inactive)
8,O=C1c2cc([N+](=O)[O-])ccc2-c2cccc(F)c21,26% (inactive)
9,CCCCCCCCCCCC(=O)N(C)C,12% (inactive)
10,CCCCCCCCCCCC1=C(O)C(=O)C=C(O)C1=O,80% (active)
11,Cc1ccc(CSC(N)=Nc2ccccc2)cc1C,-17% (inactive)
12,CCCCCCCCCCC1CCC(=O)O1 (centres undefined),7% (inactive)
13,O=[N+]([O-])c1cc(CCl)ccc1CCl,38% (inactive)
14,Nc1ccc2c(c1)C(=O)c1cccc(N)c1C2=O,29% (inactive)
15,CCCCCCCCCCNC(=O)OCC,-3% (inactive)
16,CC1=C(C)Cc2c(O)ccc(O)c2C1,18% (inactive)
17,COc1ccc2c(c1)C(=O)c1ccccc1C2,8% (inactive)
18,CCC(=O)OCCn1c2nc(=O)[nH]c(=O)c-2nc2cc(C)c(C)cc21,23% (inactive)
19,O=C(OCCN1CCCCCC1)C(c1ccsc1)C1CCCCC1 (centres undefined),40% (inactive)
20,Oc1c(Br)cc(Br)cc1C1CCCCC1,3% (inactive)

row,SMILES,growth inhibition
1,CC1(C)[C@@H]2CC[C@]1(C)[C@H](OC(=O)CSC#N)C2,12% (inactive)
2,S=C(N/N=C(/c1ccccc1)c1ccccn1)N1CCCCCC1,-4% (inactive)
3,Cc1ccc2[nH]c3c(C)c4cc[n+](C)cc4c(C)c3c2c1,-8% (inactive)
4,CNC(=O)OCc1c(COC(=O)NC)c(-c2ccc(-c3ccccc3)cc2)n(C)c1C,-21% (inactive)
5,COc1ccccc1/C=C1\Sc2scc(-c3cccc([N+](=O)[O-])c3)[n+]2C1=O,99% (active)
6,O=[N+]([O-])c1ccc2c(c1)C(N1CCN(CCO)CC1)Cc1ccc(F)cc1S2 (centres undefined),1% (inactive)
7,Cc1ccc(CCC2=CCCc3c2ccc2ccccc32)cc1,0% (inactive)
8,O=[N+]([O-])c1cccc2nccc(NCCCO)c12,34% (inactive)
9,Cc1ccc(-n2cc(-c3ccc(Cl)cc3)c(C#N)c2N)cc1,-1% (inactive)
10,Cc1ccc(S/N=C\c2ccccc2O)cc1,-4% (inactive)
11,O=C(O)C1OC1(c1cccc(Cl)c1)c1ccccc1Cl (centres undefined),-11% (inactive)
12,NC(=S)N/N=C\c1nccc2ccccc12,51% (inactive)
13,Clc1cccc(C(Nc2nncs2)Nc2nncs2)c1Cl,2% (inactive)
14,O=C(OCC=C1CCCC1)c1cc([N+](=O)[O-])cc([N+](=O)[O-])c1,12% (inactive)
15,O=C(Nc1ccccc1)C(=O)C(C(=O)c1ccccc1)C(c1ccccc1)c1ccccc1 (centres undefined),5% (inactive)
16,N#CN1C2CCC1CC(=O)C2,-13% (inactive)
17,COc1ccccc1C(=O)OCC1CCCN2CCCCC12 (centres undefined),77% (active)
18,CCNc1nnc(CSc2nc(-c3ccccc3)c(-c3ccccc3)[nH]2)s1,-51% (inactive)
19,O=C1c2ccccc2-c2n[nH]c3cccc1c23,-6% (inactive)
